# From PMC5540273 (PLoS ONE, 2017)
# Tested on: BTK
# Details: concentration: 1 μM, replicates: in singlicate; n = 1
# 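Also: KINOMEscan kinase panel screen.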
row,SMILES,%Inh [%]
1,COc1cc(Nc2nccc(N3CCC(NS(=O)(=O)c4ccc(NC(C)=O)cc4)CC3)n2)cc(OC)c1OC [GSK1379825],0
2,Cc1cc(-c2ccnc(Nc3cccc(C#N)c3)n2)cc(C)c1O [GSK1440913],14
3,Cc1ccc(C)c(NC(=O)Nc2ccc(C)c(-c3ccc(C(=O)Nc4ccncc4)cc3)c2)c1 [GSK1398473],0
4,CN(C)CCNS(=O)(=O)c1ccc(-c2ccnc3[nH]ccc23)cc1 [GSK977620],0
5,O=C(Nc1n[nH]c2nc(-c3cccc(O)c3)ccc12)C1CC1 [SB-711805],0
6,COc1cccc(C2=C(Nc3cccc(O)c3)C(=O)NC2=O)c1 [SB-390771],0
7,CSc1ccc(NC2=C(c3ccc(Cl)cc3)C(=O)NC2=O)cc1 [SB-317658],0
8,Cc1ccc(O)cc1Nc1ccnc2cc(-c3ccc(CN4CCCCC4)o3)ccc12 [GW557777],19
9,Fc1cc(Cl)ccc1Nc1ccnc2cc(-c3ccc(CN4CCOCC4)o3)ccc12 [GW560109],46
10,COC(=O)Nc1nc2ccc(Oc3ccc(NC(=O)Nc4cc(C(F)(F)F)ccc4F)cc3)cc2[nH]1.Cl [GW654607],0
11,CN(c1ccc(NC(=O)N2CCN(CCCN3CCOCC3)CC2)cc1)c1ccnc(Nc2ccc(CS(C)(=O)=O)cc2)n1.Cl [GW830899],0
12,CCn1c(-c2nonc2N)nc2c(-c3ccccc3)ncc(OCCCN)c21.O=C(O)C(F)(F)F.O=C(O)C(F)(F)F [GSK260205],0
13,COc1cc(Nc2nccc(N3CCC(NC(=O)Nc4ccc5c(c4)OCO5)C3)n2)cc(OC)c1OC (stereo not drawn) [GSK1379766],0
14,Cc1ccc(NC(=O)c2ccnc(N3CCCCC3)c2)cc1-c1ccc(C(=O)NCC2CC2)cc1 [GW775610],0
15,COC(=O)Nc1nc2ccc(Oc3ccc(CC(=O)Nc4cc(C(F)(F)F)ccc4F)cc3)cc2[nH]1 [GW680903],0
16,COc1ccc(NC(=O)c2ccoc2)cc1-c1ccc(C(=O)NCC2CC2)cc1 [GW810437],0
17,Cc1cccc(Nc2nc(NCCN)ncc2C(N)=O)c1 [GSK1292139],0

row,SMILES,%Inh [%]
1,Cl.N#CCc1ccc(Nc2nccc(Nc3ccc(Oc4ccccc4)cc3)n2)cc1 [GW639905],0
2,Fc1cc(Cl)ccc1Nc1ccnc2cc(-c3ccc(CN4CCSCC4)o3)ccc12 [GW560106],37
3,NCCC(NC(=O)c1cc(Br)c(-c2ccnc3[nH]ccc23)s1)c1ccccc1.O=C(O)C(F)(F)F.O=C(O)C(F)(F)F (stereo not drawn) [GSK1307810],24
4,O=C(O)C(F)(F)F.O=c1[nH]ccc2nc(N[C@@H]3CCNC3)nc(Nc3ccc4c(c3)S(=O)(=O)CC4)c12 [GSK2181306],29
5,Cc1ccccc1CC(=O)N1CCc2cc(-c3cn(C)c4ncnc(N)c34)ccc21 [GSK2603346],0
6,CCNC(=O)/C=C/c1n[nH]c2cc(Sc3ccccc3C(=O)NC)ccc12,0
7,Nc1ncc(-c2ccc3nccc(-c4ccncc4)c3c2)cc1S(=O)(=O)N1CCCCC1 [GSK1693850],0
8,CS(=O)(=O)c1cccc(CNc2nc(Nc3ccc4c(c3)CCC(=O)N4)ncc2C(F)(F)F)c1,0
9,COc1ccc(C)c(Nc2ccnc(Nc3ccc(-c4cnc[nH]4)cc3)n2)c1.Cl [GW784041],0
10,O=C(O)C(F)(F)F.O=c1[nH]ccc2nc(N[C@@H]3CCNC3)nc(Nc3cc(Cl)cc(Cl)c3)c12 [GSK2188764],0
11,Cl.Cl.NC(CNC(=O)c1cc(Br)c(-c2ccnc3[nH]ccc23)s1)c1ccccc1 (stereo not drawn) [GSK1322949],0
12,COC(=O)Nc1nc2cc(Oc3ccc(NC(=O)Nc4cccc(SC)c4)cc3)ccc2[nH]1.Cl [GW697999],2
13,CCOc1nccc(-c2c(-c3ccc(F)cc3)ncn2C2CCNCC2)n1 [SB-249175],34
14,Cl.Cl.NCC(NC(=O)c1cc(-c2cccnc2)c(-c2ccnc3[nH]ccc23)s1)c1ccccc1 (stereo not drawn) [GSK1323434],0
15,Nc1ncnc2scc(-c3ccc(NC(=O)Cc4cc(F)ccc4F)cc3)c12.O=C(O)C(F)(F)F [SB-731254-M],0
16,Cn1cc(-c2ccc3c(c2)CCN3C(=O)Cc2cc(F)cc(C(F)(F)F)c2)c2c(N)ncnc21 [GSK2635225],0
